Assay outcomes deposited in PubChem by several laboratories.
HSF1 inh: HSF1 inhibitors in luciferase reporter cells, primary screen, cell-based, NIH3T3, luminescence; NIH3T3-HGL HSE-luciferase, MG132-induced, luminescence 8 h; stronger effect = lower value; 0.77% of 300,000 active; activity change, negative = inhibition, % at 7.5 µM (by protocol);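 active = more than half of replicate wells show activity change below -50%, luminescence cut by over half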;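 note: luciferase reports HSF-1 transcriptional activity via heat shock element; 0% = median of DMSO wells and -100% = zero luminescence signal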
HIF activator: HIF pathway transcriptional activators, primary screen, cell-based, U2OS HRE-luciferase, luminescence. U2OS HRE-luciferase reporter; normalized: DMSO 0%, desferrioxamine 100%. activation, % at 7.5 µM (by protocol). 0.32% of 300,000 active. AID 1910, 2009;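 active = mean activation of at least 10% of the iron chelator positive control signal, with at least half of replicates also reaching 10%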
HSP90 inh: HSP90 inhibitors, primary screen, cell lysate, luminescence. Heat shock protein HSP 90 (rabbit reticulocyte lysate; luciferase refolding). Rabbit reticulocyte lysate, luciferase refolding luminescence, 3 h. inhibition, % at 5.6 µM. 0.91% of 290,000 active. AID 1789, 2009;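 active = inhibition above the screen-wide mean plus 3 SD, computed separately per campaign, cut at about 16% in these data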;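 note: 0% = DMSO wells and 100% = 60 µM geldanamycin wells; inhibitors lower the luminescence because luciferase stays unfolded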
HSF1 activator: HSF-1 activators, primary screen, NIH3T3-HGL cells, MG132 stress, luminescence, single point; NIH3T3-HGL HSF-1 luciferase reporter, 8 h; 100% = twice DMSO control signal; activation, % at 9 µM; 1.7% of 300,000 active; AID 504408, 2011;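 active = mean replicate activation of at least 50% with a set share of replicates each reaching 50%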;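 note: 0% = median of the neutral control wells and 100% = twice that signal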
ARNT-TACC3 inh: disruptors of ARNT/TACC3 protein interaction, primary screen, biochemical, AlphaScreen, single concentration; 0.66% of 390,000 active; Transforming acidic coiled-coil-containing protein 3 (Homo sapiens), Q9Y6A5; inhibition, % at 9.99 µM; AlphaScreen His-ARNT PAS-B/GST-TACC3 binding, luminescence; TACC3 fragment carries E629A point mutation;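 active = mean inhibition of replicates at least 50% and at least half of replicates each reaching 50%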;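 note: 0% = complete ARNT plus TACC3 wells and 100% = ARNT alone without TACC3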
* marks the source's active call; other numbers are inactive results; . = no result shown; + = active, no number. Only some compounds are listed: those with a hit (about 3.1% of all), similar ones and a draw of the others.

SMILES	HSF1 inh	HIF activator	HSP90 inh	HSF1 activator	ARNT-TACC3 inh
O=C(CN1C(=O)NC2(CCCCCCC2)C1=O)N1CCc2ccccc2C1	-4	0	-3	29	1
O=[N+]([O-])c1ccc(-c2nc(-c3ccncc3)no2)cc1	31	2	1	65*	-3
COc1cccc(S(=O)(=O)N(C)C[C@@H]2Oc3cc(C4=CCCCC4)ccc3S(=O)(=O)N([C@H](C)CO)C[C@@H]2C)c1	.	.	.	.	21
COC(=O)c1cnc(SCc2ccc(Cl)cc2)n1C	52	3	-2	69*	-33
OCCNc1nc(Nc2ccccc2OC(F)(F)F)nc(N2CCCC2)n1	-2	0	.	3	2
O=C(Nc1ccc(N2CCCC2)cc1)C(Cl)c1ccccc1 (configuration not stated)	-13	-40	-2	-23	+
O=C(Nc1nccs1)c1ccc(COc2ccc(Cl)cc2)o1	37	1	-6	56*	2
C[C@@H]1CCCCO[C@@H](CN(C)S(=O)(=O)c2cccs2)[C@H](C)CN([C@H](C)CO)C(=O)c2cc(NC(=O)c3ccccc3)ccc2O1	.	.	.	.	-4
CCC(C)[C@H](Nc1nc(-c2ccccc2)nc2c1oc1ccccc12)C(=O)O (some centres not stated)	-3	0	-4	-26	0
COc1ccc(NC(=O)N(C)C[C@H]2OCCCC[C@@H](C)Oc3ccc(NC(=O)Nc4ccc5c(c4)OCO5)cc3C(=O)N([C@@H](C)CO)C[C@H]2C)cc1	.	.	.	.	6
O=C(CSc1nc2ccccc2[nH]1)N1CCN(c2ccc(F)cc2)CC1	9	0	3	25	-2
O=C(NC(C(=O)N/N=C/c1cc([N+](=O)[O-])ccc1O)c1n[nH]c(=O)c2ccccc12)c1ccccc1 (configuration not stated)	3	-12	-9	-8	68*
CCC(C)NC(=O)Cc1c(OC)ccc2cc(Br)ccc12 (configuration not stated)	26	0	4	62*	-2
COc1ccc(CC(=O)Nc2ccc(-c3csc(C)n3)cc2)cc1	4	0	2	40	-5
NS(=O)(=O)c1ccc(-c2ccc(C=O)o2)cc1	4	0	-3	-4	.
COc1ccc(OCc2cc(-c3ccc(Cl)cc3)no2)cc1	-21	0	-3	-40	2
CCn1c(SCC(=O)Nc2ccc(N(C)C)cc2)nnc1-c1cccc(C)c1	-76*	0	4	-80	1
Cc1ccc2c(c1)c(C)c(C)n2CC(O)Cn1nc(C)c(Br)c1C (configuration not stated)	30	0	0	57*	7
COc1cc(-c2nc(-c3ccc4c(c3)-c3ccccc3S4(=O)=O)c(-c3ccccc3)[nH]2)cc(OC)c1O	61	0	5	65*	6
C#CC(=O)N(c1cc(OC)ccc1OC)C(C(=O)NC1CCCC1)c1cccs1 (configuration not stated)	-90*	-4	11	-91	11
CS(=O)(=O)N1[C@@H]2c3ccc(-c4ccc(F)cc4)c(=O)n3C[C@@H]2[C@@H](CO)[C@@H]1C(=O)O	.	.	.	.	0
CCOC(=O)c1c(NC(=O)CN2CCCc3ccccc32)sc(C(C)=O)c1C	9	0	0	50*	-4
CCCNC(=O)COc1coc(CN2CCN(c3ccccc3OC)CC2)cc1=O	-73*	0	8	-80	0
COc1cc(OC)c(OC)cc1/C=C1\CCC/C(=C\c2cc(OC)c(OC)cc2OC)C1=O	10	2	-3	21	17
CC(C)CC#Cc1ccc2c(c1)O[C@@H](CN(C)C(=O)C1CCCCC1)[C@H](C)CN([C@H](C)CO)S2(=O)=O	.	.	.	.	11
SMILES	HSF1 inh	HIF activator	HSP90 inh	HSF1 activator	ARNT-TACC3 inh
C[C@@H]1CCCCO[C@@H](CN(C)C)[C@H](C)CN([C@H](C)CO)C(=O)c2cc(NS(=O)(=O)c3cn(C)cn3)ccc2O1	.	.	.	.	-11
CCC(=O)Nc1ccc2c(c1)C(=O)N(C)[C@H]1CC[C@@H](CC(=O)NCC3CC3)O[C@@H]1CO2	.	.	.	.	-18
CN1CCN(Cc2nc3ccccc3c(=O)n2Cc2nc(-c3ccc4ccccc4c3)cs2)CC1	0	-3	3	12	6
COc1cc(NC(=O)c2ccc(Cl)cc2)c(OC)cc1NC(=O)CN1CCOCC1	17	2	-2	21	-3
COc1cc(/C=C2\SC(=S)N(N3CCOCC3)C2=O)ccc1O	-2	0	2	-5	20
CCCNC(=O)C1CCN(S(=O)(=O)c2ccc3[nH]c(=O)ccc3c2)CC1	-2	0	35*	12	-8
COc1ccc(C(NC(C)=O)c2ccc3cccnc3c2O)c(OC)c1 (configuration not stated)	2	65*	.	7	64*
O=C(NCCc1csc(-c2ccccc2)n1)c1c(F)cccc1F	-9	0	41*	-1	8
CC(=O)Oc1ccc(-c2csc(Nc3cccc(C)n3)n2)cc1	45	3	2	65*	-10
COc1ccc(S(=O)(=O)Nc2cccc(S(=O)(=O)N3CCCCCC3)c2)cc1	4	0	-1	9	-6
Cc1cc(C)c2sc(NNC(=O)c3ccc(S(=O)(=O)N4CCc5ccccc5C4)cc3)nc2c1	-20	159*	-1	-21	10
O=C(/C=C/c1cccc(Cl)c1)NCc1cccs1	20	2	0	52*	-2
O=C(c1ccncc1)N1C[C@@H]2[C@H](c3ccccc31)[C@H](CO)N2Cc1ccc(F)cc1	.	.	.	.	8
CC(=O)c1ccccc1OCCOc1ccccc1C(C)=O	-3	-1	-2	1	-6
CC1CCCCN1S(=O)(=O)c1ccc(C(=O)Nc2nnc(-c3ccco3)o2)cc1 (configuration not stated)	-17	0	-1	-29	39
CCOC(=O)/C(C#N)=N/Nc1c(C)n(C)n(-c2ccccc2)c1=O	-9	-1	-3	9	.
CCN(CC)Cc1c(C(=O)N/N=C/c2cccc(OCc3cccc(Cl)c3)c2)nnn1-c1nonc1N	25	1	-2	57*	-6
COCC(=O)N1C[C@H]2[C@@H](c3ccccc31)[C@H](CO)N2C(=O)C1CCCC1	.	.	.	.	-1
CCOC(=O)Cc1csc(NC(=O)Nc2cccs2)n1	-57*	0	-6	-66	11
COc1cccc(-c2ccc3c(c2)O[C@H](CN(C)C)[C@@H](C)CN([C@H](C)CO)S3(=O)=O)c1	.	.	.	.	-1
Cc1cc(NC(=O)COc2coc(CN3CCN(c4ccccc4F)CC3)cc2=O)no1	-75*	0	.	-80	4
C[C@@H]1CN([C@@H](C)CO)C(=O)c2cc(NC(=O)Nc3ccc4c(c3)OCO4)ccc2O[C@@H](C)CCCCO[C@H]1CN(C)Cc1ccncc1	.	.	.	.	8
CCc1sc(C(=O)Nc2nc(-c3ccccn3)cs2)cc1C	.	.	.	.	63*
S=C(N/N=C/c1ccco1)NC1CC2CCC1C2 (configuration not stated)	30	2	3	58*	10
